Test results reported in PubChem BioAssay (NCATS).
Records with an inconclusive call do not appear. Values without a mark were called inactive. Calls of active or inactive are those of the source. Calls follow the shape of the dose curve; as a rule, active = well fitted cell-killing curve with a large enough effect; inconclusive = small, poorly fitted or top-dose-only effect, or effect the other way; inactive = no such curve, though single readings can be large or run the other way.

test: Quantitative High-Throughput drug screen in 47 multiple myeloma cell lines against the NCATS MIPE library collection: KMS12BM_JCRB cell viability assay (AID 1918971); details: KMS12BM myeloma viability, CellTiter-Glo ATP, 48 h; series mostly up to 45.8 µM; viability, % of DMSO: at the top concentration; also: nearly all actives have a fitted effect of over 35% in size
From the text: PI: Beverly A. Mock Ph.D.
Laboratory of Cancer Biology and Genetics,
Center for Cancer Research, National Cancer Institute,
National Institute of Health, Bethesda, Maryland
Drug resistance and disease progression are common in multiple myeloma (MM) patients, underscoring the need for new therapeutic combinations. […] We hypothesized that effective combinations would reduce MYC expression and enhance p16 activity. […] These preclinical data identify potentially useful drug combinations for evaluation in drug-resistant MM and reveal potential mechanisms of combined drug sensitivity.
Described herein is the primary MIPE qHTS used to cherrypick compounds. Validated compounds were then further tested for potential synergistic activiy.
[1] Peat TJ, Gaikwad SM, Dubois W, Gyabaah-Kessie N, Zhang S, Gorjifard S, Phyo Z, Andres M, Hughitt VK, Simpson RM, Miller MA, Girvin AT, Taylor A, Williams D, D'Antonio N, Zhang Y, Rajagopalan A, Flietner E, Wilson K, Zhang X, Shinn P, Klumpp-Thomas C, McKnight C, Itkin Z, Chen L, Kazandijian D, Zhang J, Michalowski AM, Simmons JK, Keats J, Thomas CJ, Mock BA. Drug combinations identified by high-throughput screening promote cell cycle transition and upregulate Smad pathways in myeloma. Cancer Lett. 2023 Aug 1;568:216284. doi: 10.1016/j.canlet.2023.216284. Epub 2023 Jun 24. PMID: 37356470; PMCID: PMC10408729.
SEQUENCE No. (e.g., 1, 2, 3, etc.); […] (e.g., Cells, Incubation, Reagent, etc.); VALUE and DESCRIPTION.
1; Cells; 5 uL; white, solid bottom 1536-well Greiner assay plate.
2; Compounds; 23 nL; Kalypsis pin tool (Wako USA) equipped with a 1536-well pin head to transfer to the assay plates.
3; Incubation; 48 hours; 37C incubation.
4; Reagent;5uL; CellTiter Glo (Promega).
5; Detector; 425V; Luminescence; Viewlux PerkinElmer.
NOTES (numbers refer to Sequence numbers above)
1. The cell-based screening methods employed in this study were like those previously published. Briefly, the corresponding myeloma cell lines were screened in 1,536-well plates with 500 cells, 5-uL per well for inhibition of cell viability (assessed by measuring ATP levels with CellTiterGlo).
2. NCATS MIPE 4.0 library of approved and investigational drugs were added using the Kalypsis pin tool. Wells treated with DMSO only for 100% viability and media only wells for 0% viability were used as controls.
3. The assay plates were covered and incubated for 48 hours in a 37C, 5% CO2 incubator with controlled humidity.
4. After 48 hours, CellTilter-GloTM luminescent substrate mix (Promega) reagent was added to the assay plate and plates we incubated for 5 min at room temperature.
5. Signal was measured as median relative luminescence units on a ViewLux (PerkinElmer) multiplate reader.
[1] Heske CM, Davis MI, Baumgart JT, Wilson K, Gormally MV, Chen L, Zhang X, Ceribelli M, Duveau DY, Guha R, Ferrer M, Arnaldez FI, Ji J, Tran HL, Zhang Y, Mendoza A, Helman LJ, Thomas CJ. Matrix Screen Identifies Synergistic Combination of PARP Inhibitors and Nicotinamide Phosphoribosyltransferase (NAMPT) Inhibitors in Ewing Sarcoma. Clin Cancer Res. 2017 Dec 1;23(23):7301-7311. doi: 10.1158/1078-0432.CCR-17-1121. Epub 2017 Sep 12. PMID: 28899971; PMCID: PMC6636827.
Potency is read from the fitted curve at half-maximal effect.

SMILES | viability, % of DMSO | Potency
C[C@]12CC[C@H](O)CC1=CC[C@@H]1[C@H]2CC[C@]2(C)C(c3cccnc3)=CC[C@H]12 | 105% [at 23.2 µM] | –
O=C1CCC(N2C(=O)c3ccccc3C2=O)C(=O)N1 (stereo not given) | – | 18.7 µM (active)
CCN(CC)CCCC(C)Nc1ccnc2cc(Cl)ccc12 (stereo not given) | 123% | –
Cc1c(CCOc2ccc(C(=O)O)cc2)c2cc(Cl)ccc2n1C(c1ccccc1)c1ccccc1 | – | 16.6 µM (active)
Cc1c(C)c2c(c(C)c1O)CCC(C)(COc1ccc(CC3SC(=O)NC3=O)cc1)O2 (stereo not given) | 145% | –
NC(N)=NC(=O)c1nc(Cl)c(N)nc1N | 142% | –
c1ccc(-c2nn3c(c2-c2ccnc4cc(OCCN5CCOCC5)ccc24)CCC3)nc1 | – | 26.4 µM (active)
CCCCCCCc1ccc(CCc2cccc(O)c2C(=O)O)cc1 | – | 0.332 µM (active)
COc1ccccc1[C@H](c1cccc2ccccc12)[C@@](C)(C#N)C(=O)N1CCC(c2cccc(C(F)(F)F)c2)CC1 | – | 2.35 µM (active)
COc1ccc(C2=N[C@H](c3ccc(Cl)cc3)[C@H](c3ccc(Cl)cc3)N2C(=O)N2CCNC(=O)C2)c(OC(C)C)c1 | – | 20.9 µM (active)
CC[C@H](Nc1ncnc2nc[nH]c12)c1nc2cccc(F)c2c(=O)n1-c1ccccc1 | – | 18.7 µM (active)
N#CC[C@H](C1CCCC1)n1cc(-c2ncnc3[nH]ccc23)cn1 | – | 23.5 µM (active)
O=C(O)[C@@H](c1ccc(OCc2ccc3ccccc3n2)cc1)C1CCCC1 | 110% | –
O=C(O)CCc1ccc(NCc2cccc(Oc3ccccc3)c2)cc1 | 128% | –
Cc1cc2c(C(C)C)c(O)c(O)c(C=O)c2c(O)c1-c1c(C)cc2c(C(C)C)c(O)c(O)c(C=O)c2c1O | – | 14.8 µM (active)
c1ccc([C@H]2CN3CCSC3=N2)cc1 | 144% | –
CCn1c(-c2nonc2N)nc2c(C#CC(C)(C)O)ncc(OC[C@H]3CCCNC3)c21 | – | 14.8 µM (active)
CCOC(=O)C1=C[C@]2(CC)CCCN3CCc4c(n1c1ccccc41)[C@@H]32 | – | 14.8 µM (active)
Cc1ccc(NC(=O)c2cccc(C(C)(C)C#N)c2)cc1Nc1ccc2ncn(C)c(=O)c2c1 | – | 20.9 µM (active)
Cc1cnc(NC(=O)C2=C(O)c3ccccc3S(=O)(=O)N2C)s1 | 143% | –

SMILES | viability, % of DMSO | Potency
COc1ccc2nc(S(=O)Cc3ncc(C)c(OC)c3C)[nH]c2c1 (stereo not given) | 137% | –
Cc1cccc(-c2nn(C(=S)Nc3ccccc3)cc2-c2ccnc3ccccc23)n1 | – | 14.8 µM (active)
CCCc1nn(C)c2c(=O)[nH]c(-c3cc(S(=O)(=O)N4CCN(C)CC4)ccc3OCC)nc12 | – | 11.8 µM (active)
Cc1cccc(-c2[nH]c(C(C)(C)C)nc2-c2ccc3nccnc3c2)n1 | – | 20.9 µM (active)
O=c1ncn2nc(Sc3ccc(F)cc3F)ccc2c1-c1c(Cl)cccc1Cl | – | 18.7 µM (active)
COc1ccc(CC2=NN3C([C@@H](CCc4ccccc4)[C@@H](C)O)=NC(C)C3C(=O)N2)cc1OC (stereo not given in full) | 129% | –
Nc1nc2[nH]cc(CCc3ccc(C(=O)N[C@@H](CCC(=O)O)C(=O)O)cc3)c2c(=O)[nH]1 | – | 20.9 µM (active)
Clc1ccc(Nc2nnc(Cc3ccncc3)c3ccccc23)cc1 | – | 20.9 µM (active)
CCC(=O)N[C@H]1CC[C@H](C(=O)N(C)c2ccc(-c3nc4ccccc4o3)cc2)C1 | 114% | –
Cc1c(CN2CCN(C(=O)C(C)C)CC2)sc2c(N3CCOCC3)nc(-c3cnc(N)nc3)nc12 | – | 0.0296 µM (active)
CNC(=O)c1ccc(C)c(-n2c(C)cc(OCc3ccc(F)cc3F)c(Br)c2=O)c1 | – | 20.9 µM (active)
CC(C)(N)C(=O)N[C@H](COCc1ccccc1)C(=O)N1CCC2(CC1)CN(S(C)(=O)=O)c1ccccc12 | – | 14.8 µM (active)
O=C(O)COCCN1CCN(C(c2ccccc2)c2ccc(Cl)cc2)CC1 (stereo not given) | 138% | –
CCCc1nc2c(C)cc(-c3nc4ccccc4n3C)cc2n1Cc1ccc(-c2ccccc2C(=O)O)cc1 | 160% | –
O=C(Nc1cccnc1)N1CCC(Cc2cccc(Oc3ccc(C(F)(F)F)cn3)c2)CC1 | – | 13.2 µM (active)
CN(C(=O)c1ccc(F)cc1C(F)(F)F)C1CCN(c2nnc(-c3ccnn3C)c3ccccc23)CC1 | 110% | –
Cn1cc(-c2ccc3nnc(C(F)(F)c4ccc5ncccc5c4)n3n2)cn1 | – | 23.5 µM (active)
CCCCNc1cc(C(=O)O)cc(S(N)(=O)=O)c1Oc1ccccc1 | 138% | –
CC[C@@H](C)[C@H](NC(=O)[C@H](CC1CCCCC1)NC(=O)c1ccno1)C(=O)N1CCC2(CCc3ccccc32)CC1 | – | 9.35 µM (active)
COc1ccc(CCN2CCN(CCCc3ccccc3)CC2)cc1OC | 124% | –
